From PubChem BioAssay (NCATS)
Values joined by “and” are separate entries in the source; they are usually repeats but may differ in a detail not shown here. Equal values may be shown once. Results filed as inconclusive are left out. Active and inactive are the calls of the source. Unless noted, calls follow the shape of the dose curve; as a rule, active = well fitted curve in the direction sought with a large enough effect; inconclusive = small, poorly fitted or top-dose-only effect, or another doubt; inactive = no such curve, though single readings can be large; an effect the other way counts as inactive or inconclusive.

Columns and labels:
[1] = Cell Viability - HepG2 (AID 433; calls by dose curve;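 also: potency is read from the fitted curve at half-maximal effect; cells exposed to compound for 40 hours; potency for ATP loss meaning cytotoxicity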); settings: qHTS
Summary of the method: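 ATP luminescence (CellTiter-Glo) after 40 h compound exposure, 37 °C, HepG2, 1500 cells/well, complete medium. Normalized: DMSO = basal, 100 uM tamoxifen = 100% inhibition. AC50 via standard Hill equation.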

[2] = Cell Viability - MRC5 (AID 434; calls by dose curve;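 also: potency is read from the fitted curve at half-maximal effect; cells exposed to compound for 40 hours at 37 °C; potency reflects cytotoxicity seen as loss of intracellular ATP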); settings: MRC5 lung fibroblast viability, qHTS
Summary of the method: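 AC50 values come from Hill-equation fits of intracellular ATP loss, measured by CellTiter-Glo luminescence. Normal lung fibroblasts (MRC5) had 40 hr compound treatment at 37 C, normalized between DMSO and 100 uM tamoxifen.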

[3] = Cell Viability - SK-N-SH (AID 435; calls by dose curve; also: potency is read from the fitted curve at half-maximal effect); settings: SK-N-SH neuroblastoma cell viability qHTS
Summary of the method: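 CellTiter-Glo ATP luminescence, 20 min RT read; cells pre-plated 5 hr, compound 40 hr at 37 °C, 1500 cells/well, complete medium. Normalized DMSO = 0, 100 uM tamoxifen = 100% inhibition; Hill-fit AC50.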

[4] = Cell Viability - HUV-EC-C (AID 542); settings: HUV-EC-C endothelial cell viability, qHTS; series mostly up to 92.2 µM;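 also: cells exposed to compound for 40 hours; % is scaled to controls: 0 for no effect and ±100 for the full control effect; nearly all actives have a fitted effect of over 35% in size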
Summary of the method: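 Luminescent ATP read-out (CellTiter-Glo, 20 min room temperature) after 40 hr compound treatment of HUV-EC-C cells at 37 °C. Concentration-response data fitted with the standard Hill equation to give AC50; tamoxifen and doxorubicin served as positive controls.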

[5] = Cell Viability - Renal Proximal Tubule (AID 545); settings: renal proximal tubule cells viability; at 91.7 µM (top of the series), primary cells of rat origin unless noted;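 also: cells exposed to compound for 40 hours; nearly all actives have a fitted effect of over 40% in size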
Summary of the method: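 Rat kidney proximal tubule cells, freshly isolated; 1000 cells/well, 5 hr settle, compound 40 hr 37 °C. CellTiter-Glo 20 min RT, luminescence read. AC50 by standard Hill fit.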

[6] = Cell Viability - Mesenchymal (AID 546); settings: mesenchymal cells viability, qHTS; series mostly up to 91.7 µM;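 also: cells exposed to compound for 40 hours before reading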
Summary of the method: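 CellTiter-Glo luminescence (intracellular ATP, 20 min room temperature) after 40 hr compound exposure at 37 °C of 1000 glomerulus-derived human kidney mesenchymal cells/well; AC50 values obtained by fitting qHTS concentration-response data to the Hill equation.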

[7] = Cellular Toxicity (caspase-3) Jurkat (AID 655); settings: Jurkat caspase-3 activation, luminescence, DMSO = 0%, tamoxifen = 100%; at 92.2 µM (top of the series);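 also: cells exposed to compound for 16 h at 37 °C before reading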
Summary of the method: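 Luminescent caspase-3/7 readout (aminoluciferin substrate cleavage) in human T-cell leukemia Jurkat cells after 16 hr compound exposure. Concentration-response normalized to DMSO and 100 uM tamoxifen; AC50 by standard Hill equation.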

[8] = Cellular Toxicity (caspase-3) HUV-EC-C (AID 656); settings: HUV-EC-C cells, caspase-3 activation (apoptosis), vehicle = 0, 100 µM tamoxifen = 100%; series mostly up to 92.2 µM
Summary of the method: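 Luminescent caspase-3/7 activation (aminoluciferin substrate cleavage) in HUV-EC-C cells after 16 hr compound exposure, 37°C. Signal normalized to DMSO basal and 100 uM tamoxifen as 100%; AC50 from concentration-response fitted with the Hill equation.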

[9] = Cellular Toxicity (caspase-3) SHSY5Y (AID 657); settings: SH-SY5Y caspase-3 activation, DMSO zero, 10 µM staurosporine = 100%; series mostly up to 91.7 µM
Summary of the method: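 Luminescent caspase-3/7 readout (aminoluciferin release) in SH-SY5Y cells after 16 h compound exposure in complete medium. Activity scaled between DMSO basal and 10 uM staurosporine as 100%; concentration-response fitted to Hill equation for AC50.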

[10] = Cellular Toxicity (caspase-3) BJ (AID 658); settings: BJ fibroblasts, luminescence, normalized: DMSO 0%, staurosporine 100%; series mostly up to 91.7 µM
Summary of the method: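 Caspase-Glo 3/7 luminescence, read 1 hr after reagent at room temperature, in normal BJ fibroblasts exposed 16 hours at 37 °C. AC50 values from Hill-equation concentration-response, scaled between DMSO basal and 10 uM staurosporine as 100%.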

[11] = Cellular Toxicity (caspase-3) MRC-5 (AID 659); settings: MRC-5 cells, luminescence, normalized: DMSO 0%, 10 µM staurosporine 100%; series mostly up to 91.7 µM
Summary of the method: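 Luminescent Caspase-Glo 3/7 read-out (1 h, room temperature) after a 16 h, 37 °C compound exposure of MRC-5 lung fibroblasts at 1500 cells/well. Concentration-response AC50 from Hill equation; 0% DMSO, 100% 10 uM staurosporine.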

[12] = Cellular Toxicity (caspase-3) Mesangial (AID 660); settings: mesangial cells, normalized: DMSO 0%, 100 µM tamoxifen 100%; series mostly up to 91.7 µM;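 also: combined caspase 3 and 7 activity read by Caspase-Glo luminescence; cells exposed to compound for 16 h before the caspase read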
Summary of the method: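 Luminescent Caspase-Glo 3/7 readout (aminoluciferin substrate cleavage, 20 min RT) after 16 h compound exposure at 37 °C of normal human mesangial cells. Signal increase normalized between DMSO basal and 100 uM tamoxifen; Hill-equation AC50.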

[13] = Cellular Toxicity (caspase-3) SK-N-SH (AID 661); settings: SK-N-SH caspase-3 activation, qHTS, DMSO as zero, staurosporine as full; series mostly up to 91.7 µM
Summary of the method: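 Luminescent Caspase-Glo 3/7 read-out after 16 hr compound exposure of SK-N-SH neuroblastoma cells at 37 °C. Signal increase normalized to DMSO (basal) and 10 uM staurosporine (100%); AC50 from Hill equation fits of qHTS concentration-response data.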

[14] = Cellular Toxicity (caspase-3) H-4-II-E (AID 663); settings: H-4-II-E rat hepatoma, scaled: DMSO 0%, 100 µM tamoxifen 100%; series mostly up to 92.2 µM;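 also: cells exposed to compound for 16 hr before readout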
Summary of the method: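 Caspase 3/7 activation measured by luminescent aminoluciferin substrate cleavage after 16 hr compound treatment of H-4-II-E cells in complete medium. Increase normalized between DMSO (basal) and 100 uM tamoxifen (100%); Hill-equation AC50 from concentration-response.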

[15] = Cellular Toxicity (caspase-3) Renal Proximal Tubule (AID 667); settings: renal proximal tubule cells; at 91.7 µM (top of the series), primary cells freshly taken from rat, solvent-only wells 0%, staurosporine 100% unless noted;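 also: cells exposed to compound for 16 hours at 37 °C before detection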
Summary of the method: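 Luminescent caspase 3/7 signal from peptide-aminoluciferin cleavage measures apoptosis in freshly isolated rat kidney proximal tubule cells after 16 h compound exposure. Concentration-response data are normalized to DMSO and 10 uM staurosporine, and AC50 values come from Hill equation fits.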

[16] = MultiTox-Fluor Cytotoxicity Assay - LYMP1-001 - Dead Cells (AID 946); settings: LYMP1-001 lymphoblastoid cells, dead-cell protease fluorescence; series mostly up to 92.2 µM
Summary of the method: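 Cytotoxicity as increased dead-cell protease fluorescence (bis-AAF-R110, 485/520 nm), read 60 min after MultiTox-Fluor reagent. Human lymphoblastoid line exposed 16 h; Hill-fitted AC50, with DMSO as 0% and 15 uM tetraoctylammonium bromide as 100%.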

[17] = Cell Viability - LYMP1-002 - Assay at 16 hr (AID 948); settings: LYMP1-002 lymphoblastoid cell viability; series mostly up to 92.2 µM;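 also: 0% = DMSO alone and full effect = 92 µM tetraoctylammonium bromide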
Summary of the method: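 LYMP1-002 human lymphoblastoid cells, 2500/well; 5 hr 37 C; cpd 16 hr 37 C; CellTiter-Glo 30 min RT; luminescence (ATP). Concentration-response, Hill-fit AC50. Pos ctrl tetraoctylammonium bromide.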

[18] = MultiTox-Fluor Cytotoxicity Assay - LYMP1-003 - Dead Cells (AID 961); settings: LYMP1-003 lymphoblastoid cells, dead-cell protease fluorescence; series mostly up to 92.2 µM; also: nearly all actives have a fitted effect of over 70% in size
Summary of the method: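 Dead-cell protease release, detected as bis-AAF-R110 fluorescence at 485/520 nm, was measured in LYMP1-003 cells after 16 h compound treatment at 37 C. AC50 values came from Hill-modeled qHTS curves normalized to DMSO (0%) and 15 uM tetraoctylammonium bromide (100%).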

[19] = qHTS assay for cell viability of HEK293 cells (AID 743288); settings: ATP luminescence (CellTiter-Glo), 18 h; max response: stronger effect = lower value; also: % is scaled to controls: 0 for no effect and ±100 for the full control effect; nearly all actives have a fitted effect of over 50% in size
Summary of the method: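 ATP luminescence (CellTiter-Glo) reports metabolically competent cell number after parental HEK293 cells, 2,000/well, were treated with DMSO-dissolved compounds for 18 h at 37 C; reagent incubation 30 min, room temperature.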

[20] = qHTS assay for cell viability of the p53RE-bla HCT-116 cell line (AID 743292); settings: p53RE-bla HCT-116 viability, ATP luminescence, 16 h; series mostly up to 95 µM; also: % is scaled to controls: 0 for no effect and ±100 for the full control effect; nearly all actives have a fitted effect of over 55% in size
Summary of the method: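 Compound-exposed HCT-116 (p53RE-bla) cells, 4,000 per well, were kept 16 h at 37 C following a 5 h preincubation. Cell number was estimated from total ATP by CellTiter-Glo luminescence read after 30 min at room temperature.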

C=CC(=O)OCC
inactive: Potency [1] > 92 µM | Potency [2] > 92 µM | Potency [3] > 92 µM | Potency [4] | activity change, negative = cytotoxicity [5] 0.0849% | outcome [6] | caspase-3 activation [7] -0.667% | outcome [8] | outcome [9] | outcome [10] | outcome [11] | outcome [12] | outcome [13] | outcome [14] | caspase-3 activation [15] -0.996% | Potency [16] | Potency [17] | Potency [18] | max response [19] -0.244% | Potency [20]

CCOP(=S)(OCC)Oc1ccc([N+](=O)[O-])cc1
inactive: Potency [1] > 92 µM | Potency [2] > 92 µM | Potency [3] > 92 µM | Potency [4] | activity change, negative = cytotoxicity [5] -6.62% and -2.54% | outcome [6] | caspase-3 activation [7] -2.23% and 0.755% | outcome [8] | outcome [9] | outcome [10] | outcome [11] | outcome [12] | outcome [13] | outcome [14] | caspase-3 activation [15] 14.9% and 4.17% | Potency [16] | Potency [17] | Potency [18] | max response [19] 0.0323% and -20.7% and -1.59% | Potency [20]

O=NN(c1ccccc1)c1ccccc1
inactive: Potency [1] > 92 µM | Potency [2] > 92 µM | Potency [3] > 92 µM | Potency [4] | activity change, negative = cytotoxicity [5] -4.13% | outcome [6] | caspase-3 activation [7] 3.48% | outcome [8] | outcome [9] | outcome [10] | outcome [11] | outcome [12] | outcome [13] | outcome [14] | caspase-3 activation [15] 1.42% | Potency [16] | Potency [17] | Potency [18] | max response [19] -0.72% and 1.61% | Potency [20]

COc1ccc(N)cc1
inactive: Potency [1] > 92 µM | Potency [2] > 92 µM | Potency [3] > 92 µM | Potency [4] | activity change, negative = cytotoxicity [5] 0.402% and -5.11% | outcome [6] | caspase-3 activation [7] 2.07% and 0.631% | outcome [8] | outcome [9] | outcome [10] | outcome [11] | outcome [12] | outcome [13] | outcome [14] | caspase-3 activation [15] 4.4% and -11% | Potency [16] | Potency [17] | Potency [18] | max response [19] 2.27% and -1.78% | Potency [20]

ClC(Cl)=C(Cl)C(Cl)=C(Cl)Cl
inactive: Potency [1] > 92 µM | Potency [2] > 92 µM | Potency [3] > 92 µM | Potency [4] | activity change, negative = cytotoxicity [5] -4.45% | outcome [6] | caspase-3 activation [7] -0.64% | outcome [8] | outcome [9] | outcome [10] | outcome [11] | outcome [12] | outcome [13] | outcome [14] | caspase-3 activation [15] 5.5% | Potency [16] | Potency [17] | Potency [18] | max response [19] 3.55% and -1.89% | Potency [20]

CCCCCCCC(=O)Cl
inactive: Potency [1] > 92 µM | Potency [2] > 92 µM | Potency [3] > 92 µM | Potency [4] | activity change, negative = cytotoxicity [5] -1.44% | outcome [6] | caspase-3 activation [7] -0.927% | outcome [8] | outcome [9] | outcome [10] | outcome [11] | outcome [12] | outcome [13] | outcome [14] | caspase-3 activation [15] 8.29% | Potency [16] | Potency [17] | Potency [18] | max response [19] -11% | Potency [20]

S=C=Nc1cccc2ccccc12
inactive: Potency [1] > 92 µM | Potency [2] > 92 µM | Potency [3] > 92 µM | Potency [4] | activity change, negative = cytotoxicity [5] 4.87% | outcome [6] | caspase-3 activation [7] 1.77% | outcome [8] | outcome [9] | outcome [10] | outcome [11] | outcome [12] | outcome [13] | outcome [14] | caspase-3 activation [15] -4.28% | Potency [16] | Potency [17] | Potency [18] | max response [19] 0.149% | Potency [20]

C=CC(C)=O
inactive: Potency [1] > 92 µM | Potency [2] > 92 µM | Potency [3] > 92 µM | Potency [4] | activity change, negative = cytotoxicity [5] 14% | outcome [6] | caspase-3 activation [7] -0.622% | outcome [8] | outcome [9] | outcome [10] | outcome [11] | outcome [12] | outcome [13] | outcome [14] | caspase-3 activation [15] -2.96% | Potency [16] | Potency [17] | Potency [18] | max response [19] 0.318% | Potency [20]

c1ccc(-c2ccccc2)cc1
inactive: Potency [1] > 92 µM | Potency [2] > 92 µM | Potency [3] > 92 µM | Potency [4] | activity change, negative = cytotoxicity [5] 1.72% | outcome [6] | caspase-3 activation [7] 0.52% | outcome [8] | outcome [9] | outcome [10] | outcome [11] | outcome [12] | outcome [13] | outcome [14] | caspase-3 activation [15] -8.06% | Potency [16] | Potency [17] | Potency [18] | max response [19] 8.08% and -1.75% | Potency [20]

O=C(Cl)C(Cl)(Cl)Cl
inactive: Potency [1] > 92 µM | Potency [2] > 92 µM | Potency [3] > 92 µM | Potency [4] | activity change, negative = cytotoxicity [5] 0.33% | outcome [6] | caspase-3 activation [7] 3.49% | outcome [8] | outcome [9] | outcome [10] | outcome [11] | outcome [12] | outcome [13] | outcome [14] | caspase-3 activation [15] -1.87% | Potency [16] | Potency [17] | Potency [18] | max response [19] -17% | Potency [20]
